Data taken from article PMC7862700, “An all-to-all approach to the identification of sequence-specific readers for epigenetic DNA modifications on cytosine”.

Molecular target: T1, ELK1 (Homo sapiens, UniProt P19419 1-428)
T1 sequence: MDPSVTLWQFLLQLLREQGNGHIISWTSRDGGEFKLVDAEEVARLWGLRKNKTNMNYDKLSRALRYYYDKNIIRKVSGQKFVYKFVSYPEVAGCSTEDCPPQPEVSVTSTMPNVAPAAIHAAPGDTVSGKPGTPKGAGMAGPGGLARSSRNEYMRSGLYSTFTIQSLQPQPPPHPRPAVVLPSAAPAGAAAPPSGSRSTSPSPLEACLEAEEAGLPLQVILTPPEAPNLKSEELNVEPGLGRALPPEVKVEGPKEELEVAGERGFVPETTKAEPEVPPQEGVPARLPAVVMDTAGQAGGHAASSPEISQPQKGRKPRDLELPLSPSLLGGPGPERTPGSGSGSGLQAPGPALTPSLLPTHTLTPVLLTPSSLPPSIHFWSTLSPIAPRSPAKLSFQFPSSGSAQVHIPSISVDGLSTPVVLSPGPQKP
Assay: DAPPL (digital affinity profiling via proximity ligation, sequencing); 10 mM Tris-HCl pH 7.5, 50 mM NaCl, 1 mM DTT, 4% glycerol, room temperature, 30 min; GST-TFs on glutathione beads, 16-mer random dsDNA library, 0.1% formaldehyde crosslink after washing; high values mean tight binding
Details: protein: recombinant; tags: N-terminal GST; dsDNA, one strand shown
How it was run: (§1)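 Sequencing on an Illumina NextSeq500 followed washing, crosslinking with 0.1% formaldehyde, proximity ligation (BsaI/T4 ligase, 1 h, 37 °C) and PCR amplification of pools that had been incubated for 30 min at room temperature with 200 nmole of a random double-stranded 16-mer DNA library in Tris/NaCl/DTT/glycerol buffer. Each pool held DNA-barcoded human transcription factors, expressed in yeast as GST fusions and captured on glutathione beads, plus a tag-only sample. Binding signal is a hexamer's read frequency for a factor divided by its frequency in the tag-only sample.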

Sequence | binding signal
GTTGCC | 1.01 fold enrichment (6-mer frequency, TF over GST control)
GGCAGC | 1.02 fold enrichment (6-mer frequency, TF over GST control)
ATAACG | 1.04 fold enrichment (6-mer frequency, TF over GST control)
GATCCG | 1.01 fold enrichment (6-mer frequency, TF over GST control)
AGATGT | 1 fold enrichment (6-mer frequency, TF over GST control)
GCCACA | 1.02 fold enrichment (6-mer frequency, TF over GST control)
CCACCA | 1.04 fold enrichment (6-mer frequency, TF over GST control)
GACCAA | 1.05 fold enrichment (6-mer frequency, TF over GST control)
AGGTAA | 1.03 fold enrichment (6-mer frequency, TF over GST control)
GATTGA | 1.01 fold enrichment (6-mer frequency, TF over GST control)

Molecular target: T2, GABPA (Homo sapiens, UniProt Q06546 1-454)
T2 sequence: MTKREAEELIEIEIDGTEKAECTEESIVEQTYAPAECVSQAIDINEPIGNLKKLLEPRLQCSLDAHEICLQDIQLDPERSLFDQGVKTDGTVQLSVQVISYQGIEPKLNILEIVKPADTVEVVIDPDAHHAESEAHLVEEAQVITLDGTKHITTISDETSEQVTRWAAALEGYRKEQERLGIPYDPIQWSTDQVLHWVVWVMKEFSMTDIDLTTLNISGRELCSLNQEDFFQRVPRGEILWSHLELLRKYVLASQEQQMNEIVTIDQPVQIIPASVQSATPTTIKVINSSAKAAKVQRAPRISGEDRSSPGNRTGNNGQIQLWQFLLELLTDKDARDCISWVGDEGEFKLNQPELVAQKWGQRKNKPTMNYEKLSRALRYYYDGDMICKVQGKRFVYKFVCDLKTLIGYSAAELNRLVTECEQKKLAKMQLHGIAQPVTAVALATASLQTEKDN
Assay: as above
Details: protein: recombinant; tags: N-terminal GST; dsDNA, one strand shown
How it was run: as §1

Sequence | binding signal
ATAACG | 1 fold enrichment (6-mer frequency, TF over GST control)
AGATGT | 1.01 fold enrichment (6-mer frequency, TF over GST control)
GTGCAA | 1.02 fold enrichment (6-mer frequency, TF over GST control)
GACCAA | 1.04 fold enrichment (6-mer frequency, TF over GST control)
CAAGCC | 1.03 fold enrichment (6-mer frequency, TF over GST control)
AGGTAA | 1.02 fold enrichment (6-mer frequency, TF over GST control)

Molecular target: T3, ERG (Homo sapiens, UniProt P11308 1-479)
T3 sequence: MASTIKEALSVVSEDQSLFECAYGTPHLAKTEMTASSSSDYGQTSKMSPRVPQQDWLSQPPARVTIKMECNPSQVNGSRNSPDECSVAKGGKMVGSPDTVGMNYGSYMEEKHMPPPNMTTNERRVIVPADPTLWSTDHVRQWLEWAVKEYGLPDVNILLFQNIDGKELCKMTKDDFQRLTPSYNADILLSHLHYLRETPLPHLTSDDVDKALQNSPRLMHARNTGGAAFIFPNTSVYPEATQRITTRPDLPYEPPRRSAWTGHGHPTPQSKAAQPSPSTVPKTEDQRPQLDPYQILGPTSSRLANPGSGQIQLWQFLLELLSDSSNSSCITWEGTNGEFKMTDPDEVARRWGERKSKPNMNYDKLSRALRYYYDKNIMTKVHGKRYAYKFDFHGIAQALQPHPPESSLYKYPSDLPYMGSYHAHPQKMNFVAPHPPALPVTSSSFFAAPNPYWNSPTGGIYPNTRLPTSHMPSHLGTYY
Assay: as above
Details: protein: recombinant; tags: N-terminal GST; dsDNA, one strand shown
How it was run: as §1

Sequence | binding signal
GATCCG | 1.04 fold enrichment (6-mer frequency, TF over GST control)
GTCATT | 1.03 fold enrichment (6-mer frequency, TF over GST control)
ACGCGT | 1 fold enrichment (6-mer frequency, TF over GST control)

Molecular target: ELF1 (Homo sapiens, UniProt P32519 1-619)
Sequence (P32519 whole entry): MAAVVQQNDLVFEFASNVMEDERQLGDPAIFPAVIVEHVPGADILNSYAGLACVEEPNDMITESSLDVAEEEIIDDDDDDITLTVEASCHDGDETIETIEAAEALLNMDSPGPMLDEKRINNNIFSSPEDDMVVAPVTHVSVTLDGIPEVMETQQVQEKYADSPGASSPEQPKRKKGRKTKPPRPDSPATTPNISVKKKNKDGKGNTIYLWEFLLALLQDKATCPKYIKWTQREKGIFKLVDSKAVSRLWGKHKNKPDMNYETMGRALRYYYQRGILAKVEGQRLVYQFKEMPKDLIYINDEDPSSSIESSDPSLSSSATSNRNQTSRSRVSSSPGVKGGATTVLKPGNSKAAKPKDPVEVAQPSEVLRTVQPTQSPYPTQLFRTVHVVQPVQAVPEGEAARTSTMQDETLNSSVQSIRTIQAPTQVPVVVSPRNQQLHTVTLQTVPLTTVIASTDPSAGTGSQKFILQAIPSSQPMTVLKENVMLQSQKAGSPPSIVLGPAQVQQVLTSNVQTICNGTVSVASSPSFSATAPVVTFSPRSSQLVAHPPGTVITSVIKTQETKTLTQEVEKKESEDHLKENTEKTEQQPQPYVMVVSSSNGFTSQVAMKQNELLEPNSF
Assay: as above
Details: protein: recombinant; tags: N-terminal GST; dsDNA, one strand shown
How it was run: as §1

Sequence | binding signal
TGAACG | 1.01 fold enrichment (6-mer frequency, TF over GST control)
ACACAG | 1.05 fold enrichment (6-mer frequency, TF over GST control)
GCCACA | 1.01 fold enrichment (6-mer frequency, TF over GST control)
TCTGAG | 1.01 fold enrichment (6-mer frequency, TF over GST control)
CCACCA | 1.12 fold enrichment (6-mer frequency, TF over GST control)
GACCAA | 1.02 fold enrichment (6-mer frequency, TF over GST control)
GATACC | 1.04 fold enrichment (6-mer frequency, TF over GST control)
TCAGTA | 1.01 fold enrichment (6-mer frequency, TF over GST control)

Molecular target: T4, EHF (Homo sapiens, UniProt Q9NZC4 1-300)
T4 sequence: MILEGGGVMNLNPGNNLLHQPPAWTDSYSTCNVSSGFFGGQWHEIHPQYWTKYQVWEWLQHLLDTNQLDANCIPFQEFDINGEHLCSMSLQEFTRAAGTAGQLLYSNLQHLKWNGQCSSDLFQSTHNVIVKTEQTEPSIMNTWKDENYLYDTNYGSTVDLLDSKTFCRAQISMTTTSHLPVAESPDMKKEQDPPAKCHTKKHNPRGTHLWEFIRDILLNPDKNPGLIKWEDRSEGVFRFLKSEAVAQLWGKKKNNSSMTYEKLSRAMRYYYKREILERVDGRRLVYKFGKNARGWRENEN
Assay: as above
Details: protein: recombinant; tags: N-terminal GST; dsDNA, one strand shown
How it was run: as §1

Sequence | binding signal
GGCTGC | 1.02 fold enrichment (6-mer frequency, TF over GST control)
TCTGAG | 1.01 fold enrichment (6-mer frequency, TF over GST control)
CCACCA | 1.04 fold enrichment (6-mer frequency, TF over GST control)
GTGCAA | 1 fold enrichment (6-mer frequency, TF over GST control)
GATACC | 1 fold enrichment (6-mer frequency, TF over GST control)

Molecular target: SPI1 (Homo sapiens, UniProt P17947 1-270)
Assay: as above
Details: protein: recombinant; tags: N-terminal GST; dsDNA, one strand shown
How it was run: as §1

Sequence | binding signal
GGCTGC | 1.01 fold enrichment (6-mer frequency, TF over GST control)
ATAACG | 1.01 fold enrichment (6-mer frequency, TF over GST control)
GTGCAA | 1.06 fold enrichment (6-mer frequency, TF over GST control)
GTGGTA | 1.02 fold enrichment (6-mer frequency, TF over GST control)

Molecular target: SPIB (Homo sapiens, UniProt Q01892 1-262)
Sequence (Q01892 whole entry): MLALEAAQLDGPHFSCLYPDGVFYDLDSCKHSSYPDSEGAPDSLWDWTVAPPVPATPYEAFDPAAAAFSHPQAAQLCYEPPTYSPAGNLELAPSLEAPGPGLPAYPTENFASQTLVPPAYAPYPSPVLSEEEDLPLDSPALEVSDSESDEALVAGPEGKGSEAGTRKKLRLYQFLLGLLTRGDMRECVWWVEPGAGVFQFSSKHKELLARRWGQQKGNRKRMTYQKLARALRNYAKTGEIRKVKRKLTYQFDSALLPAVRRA
Assay: as above
Details: protein: recombinant; tags: N-terminal GST; dsDNA, one strand shown
How it was run: as §1

Sequence | binding signal
ATAACG | 1.01 fold enrichment (6-mer frequency, TF over GST control)
GATCCG | 1.05 fold enrichment (6-mer frequency, TF over GST control)
CCACCA | 1.08 fold enrichment (6-mer frequency, TF over GST control)
ACGCGT | 1.04 fold enrichment (6-mer frequency, TF over GST control)
GTGGTA | 1 fold enrichment (6-mer frequency, TF over GST control)

Molecular target: T5, ELK3 (Homo sapiens, UniProt P41970 1-407)
T5 sequence: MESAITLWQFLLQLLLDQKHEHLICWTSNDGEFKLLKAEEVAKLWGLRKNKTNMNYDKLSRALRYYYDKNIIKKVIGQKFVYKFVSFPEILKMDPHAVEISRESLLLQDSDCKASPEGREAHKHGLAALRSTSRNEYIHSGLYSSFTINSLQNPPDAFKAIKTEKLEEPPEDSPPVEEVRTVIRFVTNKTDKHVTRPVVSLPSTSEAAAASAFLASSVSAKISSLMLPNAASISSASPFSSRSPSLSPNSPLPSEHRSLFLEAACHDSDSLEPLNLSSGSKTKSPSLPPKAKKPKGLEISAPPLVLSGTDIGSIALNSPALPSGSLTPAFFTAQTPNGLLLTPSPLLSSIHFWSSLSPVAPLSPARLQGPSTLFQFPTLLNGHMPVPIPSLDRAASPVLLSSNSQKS
Assay: as above
Details: protein: recombinant; tags: N-terminal GST; dsDNA, one strand shown
How it was run: as §1

Sequence | binding signal
GTTGCC | 1 fold enrichment (6-mer frequency, TF over GST control)
CGGTCC | 1.03 fold enrichment (6-mer frequency, TF over GST control)
TGAACG | 1.06 fold enrichment (6-mer frequency, TF over GST control)
GCGTTA | 1.09 fold enrichment (6-mer frequency, TF over GST control)
GCATAT | 1.04 fold enrichment (6-mer frequency, TF over GST control)
AAAGTC | 1.08 fold enrichment (6-mer frequency, TF over GST control)
CAGTAT | 1.03 fold enrichment (6-mer frequency, TF over GST control)
TCTGAG | 1.01 fold enrichment (6-mer frequency, TF over GST control)
CCACCA | 1.03 fold enrichment (6-mer frequency, TF over GST control)
CAAGCC | 1.06 fold enrichment (6-mer frequency, TF over GST control)
